In assay [1] the target is Estrogen receptor (Homo sapiens) (UniProt P03372). As to the kind of experiment: CCTE_Deisenroth_AIME_384WELL_LUC_Active: CCTE's 384-well Estrogen Receptor Transactivation Assay with AIME metabolic competence (ERTA luciferase; metabolism positive), Deisenroth Lab (AID 2284030). A digest of the protocol: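 AIME metabolism-positive mode: chemicals 0.002 - 200 uM, 2 h with alginate-bound PB/BNF-induced rat S9 → medium to VM7Luc4E2 ERTA, 24 h → luciferase. Positive fit vs 17beta-estradiol; n=4 typical.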
Estrogen receptor (Homo sapiens), sequence (P03372 whole entry, looked up): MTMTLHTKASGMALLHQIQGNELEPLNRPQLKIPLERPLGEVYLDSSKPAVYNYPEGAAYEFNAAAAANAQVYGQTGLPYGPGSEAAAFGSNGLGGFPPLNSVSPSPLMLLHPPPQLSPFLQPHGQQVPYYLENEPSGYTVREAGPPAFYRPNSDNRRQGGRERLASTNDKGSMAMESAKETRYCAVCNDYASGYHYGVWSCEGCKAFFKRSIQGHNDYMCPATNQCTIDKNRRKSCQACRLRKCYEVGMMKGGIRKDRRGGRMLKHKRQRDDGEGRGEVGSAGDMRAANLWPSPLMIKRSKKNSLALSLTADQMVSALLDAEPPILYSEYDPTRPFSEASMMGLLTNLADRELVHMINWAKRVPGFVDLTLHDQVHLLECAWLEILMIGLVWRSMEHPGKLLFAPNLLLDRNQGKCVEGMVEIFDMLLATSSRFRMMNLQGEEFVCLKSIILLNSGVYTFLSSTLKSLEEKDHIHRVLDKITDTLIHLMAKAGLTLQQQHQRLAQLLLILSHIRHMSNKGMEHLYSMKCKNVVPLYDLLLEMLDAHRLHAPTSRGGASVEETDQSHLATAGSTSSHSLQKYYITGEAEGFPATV

The nature of assay [2]: CCTE_Deisenroth_AIME_384WELL_CTox_Active: Cytotoxicity Assessment (CTOX) in CCTE's 384-well Estrogen Receptor Transactivation Assay with AIME metabolic competence (metabolism positive), Deisenroth Lab (AID 2284037).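 Note: chemicals first conditioned 2 h by alginate-bound induced rat liver S9 before cells; activity means signal loss indicating cell death.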 A digest of the protocol: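 VM7Luc4E2 breast cells received medium pre-incubated 2 h with chemical over alginate microspheres holding induced male Sprague Dawley rat liver S9; viability read 24 h later by protease-substrate fluorescence. Loss of signal, bidirectional fit, 0.002–200 uM.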

For assay [3], the target named is Estrogen receptor (Homo sapiens) (UniProt P03372). Kind of assay: CCTE_Deisenroth_AIME_384WELL_LUC_Inactive: CCTE's 384-well Estrogen Receptor Transactivation Assay without AIME metabolic competence (ERTA luciferase; metabolism negative), Deisenroth Lab (AID 2284038).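 Note: hits raise estrogen receptor luciferase signal so potencies reflect agonists.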 The gist of the method: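 Chemicals (10-point series, 0.002 - 200 uM) were incubated 2 hours with alginate-water microsphere lids lacking S9, then the conditioned medium was transferred to VM7Luc4E2 breast cells for 24 hour. Luciferase induction was read by bioluminescence, fitted upward relative to 17beta-estradiol.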

The nature of assay [4]: CCTE_Deisenroth_AIME_384WELL_CTox_Inactive: Cytotoxicity Assessment (CTOX) in CCTE's 384-well Estrogen Receptor Transactivation Assay without AIME metabolic competence (metabolism negative), Deisenroth Lab (AID 2284039).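 Note: cell viability via live-cell protease substrate cleaved to fluorescent probe; cells exposed 24 h to medium preincubated 2 h with alginate-water beads without S9.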 A digest of the protocol:
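Fluorescence from a live-cell protease substrate, read after 24 h in VM7Luc4E2 cells, indicated viability. Test medium came from a 2 h AIME step without hepatic S9 (alginate-water microspheres); concentrations spanned 0.002 - 200 uM, single technical replicate per run.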

A short description of assay [5]: CCTE_Shafer_MEA_acute_cross_correlation_area: CCTE's Neural Acute Assay for Area of Cross Correlation, Shafer Lab (AID 2284024; active = hit-call score of the fitted dose curve at least 0.9, where 1 is the maximum; inactive = score below 0.9;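 note: rat primary cortical neuron networks on 48-well MEA at DIV 13 or 15 with 40 min exposure; area under pooled inter-electrode spike cross-correlation near zero lag as percent change from own baseline; curves fitted for loss of cross-correlation area so actives lower synchrony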). A digest of the protocol: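 Plates equilibrated 20 min at 37 C, then 40 min baseline was recorded, compound was added (0.03-40 uM), and a further 40 min was recorded. Wells needed ≥10 active electrodes (≥5 spikes/min) on exposure day.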

Assay [6] can be described thus: CCTE_Shafer_MEA_acute_cross_correlation_HWHM: CCTE's Neural Acute Assay for Cross Correlation at Half Width at Half Maximum, Shafer Lab (AID 2284026; active = hit-call score of the fitted dose curve at least 0.9, where 1 is the maximum; inactive = score below 0.9;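 note: spontaneous network firing of rat primary cortical neurons on multiwell microelectrode arrays; percent change per well from pre-dose baseline in spike cross-correlogram half width; hits are a decrease in cross-correlogram half width relative to DMSO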). The gist of the method:
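Rat cortical neuron cultures on microelectrode arrays were equilibrated 20 min at 37 C, recorded 40 min at baseline, then 40 min after compound addition (0.03-40 uM, ≥3 wells). Spikes were detected at 8x rms noise after 300-5000 Hz band-pass filtering.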

Assay [7] can be described thus: CCTE_Shafer_MEA_acute_synchrony_index: CCTE's Neural Acute Assay for Synchrony, Shafer Lab (AID 2284027; active = hit-call score of the fitted dose curve at least 0.9, where 1 is the maximum; inactive = score below 0.9;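 note: network synchrony index of spontaneous spiking in primary rat cortical neurons on MEAs; fitted for loss of signal so actives lower synchrony relative to DMSO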). The gist of the method: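 Primary rat cortical neurons on 16-electrode MEA wells were recorded 40 min at baseline (DIV 13 or 15) and 40 min after compound (0.03-40 uM) at 37 C. Synchrony index (0-1) expressed as percent change from baseline, versus DMSO.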
Assay [8] is described as follows: CCTE_Shafer_MEA_dev_firing_rate_mean: CCTE's Neural Network Formation Assay for Mean Firing Rate, Shafer Lab (AID 2284031; active = hit-call score of the fitted dose curve at least 0.9, where 1 is the maximum; inactive = score below 0.9;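 for AC50: curve fitted for loss of firing so AC50 reflects decreased mean firing rate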). A digest of the protocol:
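Primary rat cortical neurons on 48-well, 16-electrode MEAs (PEI-coated, laminin at plating), exposed from day 0 with compound renewed at DIV 5 and 9. Spikes recorded DIV 5, 7, 9, 12; well-mean firing rate collapsed to trapezoidal AUC, loss-of-signal vs DMSO.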

Assay [9] in a line: CCTE_Shafer_MEA_dev_per_burst_spike_percent: CCTE's Neural Network Formation Assay for Percent of Spikes in a Burst, Shafer Lab (AID 2284032; active = hit-call score of the fitted dose curve at least 0.9, where 1 is the maximum; inactive = score below 0.9;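 for AC50: fitted as a decrease in burst spike percentage below DMSO baseline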). The gist of the method: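 Rat primary cortical neurons on 16-electrode MEA wells, dosed from plating day 0 for 12 days with renewal on DIV 5 and 9; spikes-in-bursts percentage averaged over bursting electrodes, collapsed as AUC across days 5, 7, 9, 12; loss direction versus DMSO.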

Assay [10] is described as follows: CCTE_Shafer_MEA_dev_active_electrodes_number: CCTE's Neural Network Formation Assay for Number of Active Electrodes, Shafer Lab (AID 2284040).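 Note: potency for loss of active electrodes versus DMSO so lower counts are hits.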 A digest of the protocol:
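Rat cortical primary cultures, 1.5 x 10^5 cells/well, PEI-coated MEA, laminin drop. Continuous exposure DIV 0–12; full media/compound change DIV 5, 9. Readout: electrodes with mean firing ≥5 spikes/min; AUC across days; loss vs DMSO.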

The structures appear in SMILES notation. Inconclusive results are not listed. Active and inactive are the calls of the source. Rule for the calls, unless noted: active = hit-call score of the fitted dose curve at least 0.9, where 1 is the maximum; inconclusive = response in the unintended direction; inactive = score below 0.9.

For `CN(C)CCCN`, the outcome in assay [1], in assay [2], in [3] and in assay [4] was inactive.
Take `CC[Si](OC(C)=O)(OC(C)=O)OC(C)=O`: the result in [5], in assay [6] and in assay [7] was inactive.
As to `CC(C)(COC(=O)c1ccccc1)COC(=O)c1ccccc1`, the outcome in [5], in [6] and in [7] was inactive.
As a reminder, the AC50 is the midpoint of the concentration-response curve, whichever way the signal moves. For `OCCOCCOCCOCCO`, the values for the AC50 in assay [1] and in assay [3] were 0.342 nM (active) and 1.71 nM (active), respectively. The call in [2] and in assay [4] was inactive.
As to `C=CCOC(=O)CCC1CCCCC1`, the call in assay [5], in assay [6] and in assay [7] was inactive.
For `NCCNCCN`, the result in [5], in assay [6], in assay [7] and in [2] was inactive.
On to `O=C(O)c1ccc([N+](=O)[O-])cc1`, for which the call in assay [2] and in assay [4] was inactive.
On to `CCCCCCCCCC=O`, for which the outcome in assay [1] and in assay [3] was inactive.
In the case of `CC(C)=CCCC(C)CC=O` (stereo not drawn), the outcome in [2] and in assay [4] was inactive.
In the case of `c1ccc2c(c1)c1cccc3ccc4cccc2c4c31`, the compound was called inactive in [8] and in assay [9]. Besides, in [10], the AC50 is 3190 nM (active).
In the case of `O=C1C(c2[nH]c3ccc(S(=O)(=O)O)cc3c2O)=Nc2ccc(S(=O)(=O)O)cc21`, in assay [4], the compound was called inactive.
On to `CC1(C)[C@@H]2CC[C@@]1(C)[C@H](O)C2`, for which the call in [2] and in [4] was inactive.
For the compound `O=C(O)Cc1cccc2ccccc12`, the result in assay [2] was inactive.
With `O=C(O)c1ccc(C(=O)O)cc1`, the call in assay [4] was inactive.
In the case of `CCCCC(CC)COC(=O)/C=C\C(=O)OCC(CC)CCCC` (stereo not drawn), the result in assay [4] was inactive.
As for `CCCCCOC(=O)CCC`, the result in [2] was inactive.
Consider `CCCCCCCCCCCCCC(=O)O`, for which the compound was classed as inactive in assay [1], in [2], in assay [3] and in [4].
Turning to `CCCC1CCC(=O)O1` (stereo not drawn), the call in [2] and in [4] was inactive.
Take `NCCCCCCN`: the result in [2] and in [4] was inactive.
As to `Cc1ccc(O)c(C(C)(C)C)c1`, the compound was classed as inactive in [2].
Take `CCC(=O)/C=C/C1C(C)=CCCC1(C)C` (stereo not drawn): the compound was classed as inactive in [4].
Consider `CCCCCCCCCCCCCOS(=O)(=O)O`, for which the values for the AC50 in [2] and in assay [4] were 156000 nM (active) and 96300 nM (active), respectively.
Regarding `N#Cc1ccc(CC(=NNC(=O)Nc2ccc(OC(F)(F)F)cc2)c2cccc(C(F)(F)F)c2)cc1`, the figures for the AC50 in assay [8], in assay [9] and in [10] were 363 nM (active), 301 nM (active) and 692 nM (active), respectively.
For the compound `O=C[C@@H](O)[C@H](O)[C@H](O)CO`, the compound was called inactive in assay [2] and in assay [4].
Take `NC(=O)NC1NC(=O)NC1=O` (stereo not drawn): the compound was called inactive in assay [4].
Regarding `CC1(C)C(=O)N(Br)C(=O)N1Cl`, the result in assay [2] and in assay [4] was inactive.
`O=C(Cl)c1cccc(C(=O)Cl)c1`: in assay [2], the outcome was inactive.

These data come from PubChem BioAssay (EPA / NIEHS).
